A selection: hits, their analogues and other compounds. The true share with any hit is near 1.5%.
NPR1 activator = GC-A stimulated cGMP production enhancers – HEK293 GC-A cells, cGMP TR-FRET, EC30 ANP, primary screen; Atrial natriuretic peptide receptor 1 (Homo sapiens), P16066; 0% at EC30 ANP, 100% saturating ANP; activation, % at 10 µM; 0.14% of 370,000 active; AID 1671463, 2021; in the data active = activation above about 40%
Target sequence (P16066 whole entry, looked up): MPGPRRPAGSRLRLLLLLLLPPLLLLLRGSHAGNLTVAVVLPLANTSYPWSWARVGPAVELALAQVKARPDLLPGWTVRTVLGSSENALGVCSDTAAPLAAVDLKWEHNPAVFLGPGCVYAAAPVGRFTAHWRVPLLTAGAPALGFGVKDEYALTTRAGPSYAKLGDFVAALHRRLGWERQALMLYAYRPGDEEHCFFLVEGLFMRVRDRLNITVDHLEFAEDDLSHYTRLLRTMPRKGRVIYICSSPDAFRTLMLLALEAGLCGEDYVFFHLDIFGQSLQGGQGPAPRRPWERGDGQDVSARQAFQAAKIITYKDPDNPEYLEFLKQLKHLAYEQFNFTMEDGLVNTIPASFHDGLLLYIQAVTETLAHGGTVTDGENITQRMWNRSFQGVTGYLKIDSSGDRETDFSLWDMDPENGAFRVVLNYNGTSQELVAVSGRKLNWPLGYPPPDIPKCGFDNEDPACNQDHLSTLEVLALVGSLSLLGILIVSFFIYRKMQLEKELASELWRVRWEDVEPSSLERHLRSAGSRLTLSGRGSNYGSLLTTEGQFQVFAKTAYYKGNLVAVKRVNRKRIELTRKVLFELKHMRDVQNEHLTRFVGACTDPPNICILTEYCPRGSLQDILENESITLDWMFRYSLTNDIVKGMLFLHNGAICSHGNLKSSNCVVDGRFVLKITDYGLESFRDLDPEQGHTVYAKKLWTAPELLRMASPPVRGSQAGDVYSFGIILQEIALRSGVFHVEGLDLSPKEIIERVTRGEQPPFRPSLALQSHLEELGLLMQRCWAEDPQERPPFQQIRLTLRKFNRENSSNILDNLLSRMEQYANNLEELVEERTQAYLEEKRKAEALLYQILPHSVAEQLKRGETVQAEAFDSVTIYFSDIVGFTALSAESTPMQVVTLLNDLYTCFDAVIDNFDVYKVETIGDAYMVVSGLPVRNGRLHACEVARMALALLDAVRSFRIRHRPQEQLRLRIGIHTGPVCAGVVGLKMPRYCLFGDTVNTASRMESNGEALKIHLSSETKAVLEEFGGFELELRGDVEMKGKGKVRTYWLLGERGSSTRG
Neddyl block = inhibitors of cullin neddylation, primary screen, biochemical, TR-FRET, uHTS, NAE and Ubc12; NEDD8-conjugating enzyme Ubc12 (Homo sapiens) + NEDD8-activating enzyme E1 regulatory …; inhibition, % at 25 µM; 0.58% of 360,000 active; AID 651699, 2012; in the data active = inhibition above about 36%
NadD block = inhibitors of S. aureus NadD, primary screen, biochemical, colorimetric, uHTS; Nicotinate-nucleotide adenylyltransferase NadD (Staphylococcus aureus N315); purified NadD enzyme, colorimetric absorbance read-out; inhibition, % at 20 µM; 0.78% of 360,000 active; in the data active = inhibition above about 26%
NPR2 activator = human GC-B receptor activators, primary screen, HEK293 GC-B cells, cGMP TR-FRET, EC30 CNP | Atrial natriuretic peptide receptor 2 (Homo sapiens), P20594 | 0% at EC30 CNP, 100% saturating CNP | activation, % at 10 µM | 0.11% of 370,000 active | AID 1920062, 2024;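 active = activation at 10 µM reaching about 35% in either raw or pattern-adjusted values, limit read from the data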
An asterisk follows results filed as active; i = inactive; x = no result given.

SMILES	NPR1 activator	Neddyl block	NadD block	NPR2 activator
CCOC(=O)c1ccc(NC(=O)CSc2nc(C)cc(=O)[nH]2)cc1	x	3	12	x
O=c1c(-c2cccs2)nc2ccccc2n1C(c1ccccn1)c1nc2ccccc2[nH]1 (configuration not stated)	-2	x	x	-14
C=CCNc1nnnc2c1sc1nc(N3CCOCC3)c3c(c12)CCCC3	50*	5	0	58*
CCN(CC)C(=O)COc1ccc2c3c(c(=O)oc2c1C)CCCC3	3	x	-8	4
CCn1nc(C(=O)Nc2ccc(S(=O)(=O)Nc3nccs3)cc2)c2ccccc2c1=O	-1	7	7	-1
O=C(/C=C/c1ccc(Br)o1)OCc1nc2ccsc2c(=O)[nH]1	x	15	53*	x
O=C(Nc1cccc(S(=O)(=O)NC2=NCCC2)c1)c1ccccc1	3	21	-4	-1
Cc1cc(C(=O)Cn2ncc(Cl)c(Cl)c2=O)c(C)n1CC(F)(F)F	45*	-269	9	56*
COc1ccc(N2CCN(C(=O)c3cccn4c(=O)c5ccccc5nc34)CC2)cc1	1	13	0	2
COc1ccc(/C=N/NC(=O)c2[nH]c3ccc(Br)cc3c2-c2ccccc2)c(C(=O)O)c1OC	-7	33	14	-1
CCOc1ccc(C=Nn2c(-c3cccc(OC(C)C)c3)n[nH]c2=S)cc1	2	x	x	2
COc1cccc(-n2c(SCC(=O)Nc3cc(C)on3)nc3c([nH]c4ccccc43)c2=O)c1	80*	-11	0	-3
Cc1ccc(CNC(=O)CS(=O)Cc2nc(-c3ccccc3C)oc2C)cc1 (configuration not stated)	2	-5	1	111*
Cc1c(NC(=O)C(C)C)cccc1-c1nc2ncccc2o1	3	27	-3	6
Cc1cc(Nc2cc(Cl)cc(Cl)c2)cc(=O)n1-c1cc(Cl)cc(Cl)c1	21	x	x	28*
CCOc1ccc(-n2c(SCC(=O)Nc3ccc(S(=O)(=O)Nc4nccs4)cc3)nnc2-c2ccncc2)cc1	-1	x	x	1
O=C1C=CC(=O)c2c(O)c(N3CCN(CCOCCO)CC3)c(Br)c(O)c21	0	-14	62*	-9
N#CCC[C@@H]1CC[C@]2(CCCN(C(=O)c3ccco3)C2)O1	3	x	x	4
O=C(O)C1Nc2c(O)cc(Cl)c([N+](=O)[O-])c2C2C=CCC12 (configuration not stated)	-12	-41	63*	-5
Cc1cccc(C(=O)Nc2nc3ncccn3c2-c2ccc(F)c(F)c2)c1	0	x	x	0
CN(C)CCn1c(SCc2ccccc2C#N)nc2c(sc3ccccc32)c1=O	-5	46*	-3	1
Nc1ccc2cc3[nH]c4cc(N)ccc4c3nc2c1	0	-455	54*	-4
CC1Cc2c([nH]c3ccccc23)C(=O)N1 (configuration not stated)	4	50*	-5	-1
CCN(CC)C(=O)Oc1ccc2oc(=O)cc(-c3cc4cccc(OC)c4o3)c2c1	6	48*	-1	9
Clc1ccc(Cl)c(-c2nc(-c3ccncc3)no2)c1	-2	-49	-1	0
SMILES	NPR1 activator	Neddyl block	NadD block	NPR2 activator
CCc1nnn2c1Cn1c3ccccc3c(=O)n1[C@@H](C)C2	-3	x	x	1
CCN(CC)CCC(=O)c1ccc(F)cc1	74*	3	-3	-1
CCn1nc(NC(=O)c2ccco2)c2cc3ccccc3nc21	8	x	-5	2
COC(=O)c1nc(N)sc1-c1ccccc1	6	40*	-4	2
CCOC(=O)C(=O)NCc1ccc(/C=C2/N=C(C)C(C(=O)OCC)=C2O)o1	-6	2	-1	-2
C=CCc1cccc2cc(C(=O)Nc3ccc(S(=O)(=O)Nc4nnc(CC)s4)cc3)c(=O)oc12	-8	-16	50*	1
Fc1ccc2[nH]c3c(NCc4ccccc4)ncnc3c2c1	8	52*	-1	9
Cc1ccc(-c2ccc(CCC(=O)O)n2CC(=O)O)cc1	x	42*	2	x
Cc1ccc([N+](=O)[O-])cc1N=Nc1c(-c2ccc([N+](=O)[O-])cc2)[nH]n(C(N)=S)c1=O	x	-31	53*	x
